Data on 16 compounds can be found in PubChem BioAssay (NCATS).

For experiment [1], the target named is Dual specificity protein kinase CLK4 (Homo sapiens) (UniProt Q9HAZ1). Put plainly: qHTS Assay for Inhibitors of CDC-like Kinase 4 (ADP-Glo Assay) (AID 1771). Note: potency is the fitted concentration of half-maximal effect; nearly all actives have a fitted effect of over 70% in size. The method, boiled down:
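Luminescence from ADP-Glo reports ADP produced by 25 nM Clk4 acting on 100 uM RS repeat peptide with 1 uM ATP over 1 hr at room temperature; residual ATP is depleted before ADP is converted to ATP for detection.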
For orientation: In qHTS, concentration-response curves come from the screen itself.

The target in experiment [2] is DNA dC->dU-editing enzyme APOBEC-3G (Homo sapiens) (UniProt Q9HC16). Put plainly: qHTS for inhibitors of Vif-A3G interactions: Validation (AID 588379). Note: 0% is about no effect. The essentials:
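HeLa cells stably expressing Vif and A3G-eYFP, 700 cells/well, incubated overnight at 37 deg C, then exposed to compound overnight at 37 deg C. Inhibition of Vif-mediated degradation read as increased yellow fluorescence (Ex 488/Em 500-530) by laser-scanning cytometry.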

Experiment [3] has as its target Glucocorticoid receptor (Homo sapiens) (UniProt P04150). Put plainly: qHTS assay for small molecule agonists of glucocorticoid receptor signaling (AID 588532; active = well fitted curve in the direction sought with a large enough effect in the signal ratio, with a control signal flat; the % refers to the signal ratio;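 note: 100% = dexamethasone at 0.1 µM and 0% = DMSO only wells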). The following applies: HeLa MMTV-bla, beta-lactamase ratio, agonist, 18 h; stronger effect = higher value; percent of dexamethasone control, DMSO zero. The essentials:
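Stimulation of a glucocorticoid response element-driven beta-lactamase gene was measured in HeLa cells. Responses were scaled between DMSO basal and 0.1 uM dexamethasone, then fitted for half-maximal stimulation.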

Experiment [4] shares this target. Nature of the experiment: qHTS assay for small molecule antagonists of glucocorticoid receptor signaling (AID 588533; active = well fitted inhibition curve with a large enough effect in the signal ratio, with a control signal flat, not every such curve was filed as active; the % refers to the signal ratio;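 note: cells stimulated with 2 nM dexamethasone as agonist; % is set by controls: 0 for no effect and ±100 for the full control effect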). The essentials: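 Antagonist-mode qHTS: compound titrations added to GRE-bla HeLa cells, then dexamethasone 2 nM final; 18 h, 37 C. CCF4 FRET fluorescence normalized to dexamethasone and DMSO; IC50 from Hill fit.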
Experiment [5] is described as follows: qHTS assay for small molecule agonists of the antioxidant response element (ARE) signaling pathway (AID 651741; active = well fitted activation curve with a large enough effect in the signal ratio; the % refers to the signal ratio; note: % of control where 0% means no effect). The method, boiled down: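 Compounds in DMSO are pinned onto HepG2 ARE-bla cells (2,000/well) that were preincubated 5 h; plates stay 16 h at 37 C, then beta-lactamase activity is detected with LiveBLAzer B/G substrate by fluorescence.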
The nature of experiment [6]: Cell Viability - LYMP2-003 (AID 965).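 Note: cells exposed to compounds for 24 h before reading; 0% = DMSO only and full effect = 92 µM tetraoctylammonium bromide; nearly all actives have a fitted effect of over 50% in size.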 The method, boiled down:
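Human lymphoblastoid LYMP2-003 cells, 2500/well, exposed to compounds for 24 h at 37 C in complete medium. Viability read as intracellular ATP by CellTiter-Glo luminescence; AC50 from Hill-equation fits of qHTS concentration-response data.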

A short description of experiment [7]: qHTS assay for small molecule antagonists of peroxisome proliferator-activated receptor delta signaling (AID 588535; active = well fitted inhibition curve with a large enough effect in the signal ratio, with a control signal flat, not every such curve was filed as active; the % refers to the signal ratio;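 for max response: cells co-treated with a PPAR-delta agonist as stimulator during compound exposure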). The following applies: HEK293T PPARd-UAS-bla, beta-lactamase FRET ratio, 18 h; 460 nm channel. The method, boiled down: (§1)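 Reporter: UAS-bla under PPAR-delta response element, HEK293T host. Medium: 2% charcoal/dextran FBS. Dosing: titration, 18 hrs, 37 C. Detection: CCF4, 2 hrs RT, 405 ex/460 and 530 em.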

The target in experiment [8] is Peroxisome proliferator-activated receptor delta (Homo sapiens) (UniProt Q03181). The description is as above. The method, boiled down: as §1
Experiment [9] is described as follows: qHTS assay for small molecule activators of the nuclear factor-kappa B (NF-kB) signaling pathway (AID 651749; active = well fitted activation curve with a large enough effect in the signal ratio; the % refers to the signal ratio; note: series mostly up to about 77 µM; % of control where 0% means no effect). The following applies: NF-kB-bla ME-180 cells, beta-lactamase FRET ratio, 16 h; stronger effect = higher value. The method, boiled down: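 Screening used 2,000 ME-180 reporter cells per well exposed to pinned compound (23 nL) or DMSO; after 16 hr at 37C, beta-lactamase expression under NF-kB control was assessed through FRET.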

Experiment [10] has as its target Nuclear receptor ROR-gamma (Homo sapiens) (UniProt P51449). Put plainly: qHTS assay for small molecule antagonists of the retinoid-related orphan receptor gamma (ROR-gamma) signaling pathway (AID 651802).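 Note: CHO cells with doxycycline-induced ROR-gamma expression; luciferase reporter luminescence driven by ROR response element; series mostly up to about 92 µM; % is set by controls: 0 for no effect and ±100 for the full control effect; nearly all actives have a fitted effect of over 60% in size.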 The method, boiled down:
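CHO, TET-inducible ROR + RORE-LUC reporter, 1536-well qHTS. Compound pinned, doxycycline added, 16hr 37C/5% CO2. ONE-Glo, 30 min RT, luminescence; signal drop scored as antagonism.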

The nature of experiment [11]: qHTS assay for small molecule activators of the human pregnane X receptor (PXR) signaling pathway (AID 720659; call rule not given here; note: 0% is about no effect).
In experiment [12] the target is Guanine nucleotide-binding protein G(i) subunit alpha-1 (Homo sapiens) (UniProt P63096). Nature of the experiment: qHTS Assay for Inhibitors of RGS12 GoLoco Motif Activity (Green Fluorophore) (AID 879).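 Note: 0% = labeled peptide with Gαi1 and full inhibition = labeled peptide alone without protein; negative values mean loss of peptide binding seen as reduced polarization.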 The essentials: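 Fluorescence polarization assay: 50 nM Gαi1 with 10 nM FITC-labeled RGS12 GoLoco peptide in 10 mM Tris pH 7.5, 150 mM NaCl, 0.1 mM GDP, 0.05% NP40, 10 min at room temperature with compound.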

A short description of experiment [13]: qHTS Assay for Identification of Small Molecule Agonists for Thrombopoietin (TPO) Signaling Pathway (AID 917). Note: % is set by controls: 0 for no effect and ±100 for the full control effect. The essentials:
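Murine Ba/F3 cells expressing human TPO receptor and GPIIb-promoter luciferase, IL-3-starved overnight, given compound plus TPO at 26 pM (EC50). After 24 h at 37 C, 5% CO2, luminescence read.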

Experiment [14] addresses Pyruvate kinase (Leishmania mexicana) (UniProt Q27686). Nature of the experiment: qHTS Validation Assay for Inhibitors of Leishmania Mexicana Pyruvate Kinase (AID 945).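 Note: 0% = DMSO only neutral control wells.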 The method, boiled down:
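Compounds are tested as eight-point concentration series. Reactions contain 0.2 nM LmPYK E451W, 0.5 mM PEP, 0.1 mM ADP, 7 mM MgCl2 and 50 mM KCl at pH 7.2, run 1 h at room temperature, then read by PKLight luminescence.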

In experiment [15] the target is Cytochrome P450 3A4 (Homo sapiens) (UniProt P08684). Put plainly: qHTS for inhibitors of CYP3A4 against the NCATS DSHEA and TCM libraries (AID 1919971).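 Note: % is set by controls: 0 for no effect and ±100 for the full control effect; inhibition lowers luminescence from luciferin made by CYP3A4.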 The method, boiled down:
(§2)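 Read-out is luminescence after P450-Glo detection (30 min, RT). Before that: 15 min compound–enzyme preincubation, then 30-45 min reaction with 1x NADPH regeneration solution, substrate concentration isoform-specific.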

Experiment [16] addresses Cytochrome P450 2C19 (Homo sapiens) (UniProt P33261). Nature of the experiment: qHTS for inhibitors of CYP2C19 against the NCATS DSHEA and TCM libraries (AID 1919974).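 Note: luminescence from luciferin released by CYP2C19 oxidation of a pro-luciferin substrate.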 Note: potency is the fitted concentration of half-maximal effect. The essentials: as §2
The target in experiment [17] is Cytochrome P450 1A2 (Homo sapiens) (UniProt P05177). Nature of the experiment: qHTS for inhibitors of CYPIA2 against the NCATS DSHEA and TCM libraries (AID 1919976). Note: potency is the fitted concentration of half-maximal effect. The essentials:
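CYP1A2 + luciferin substrate, 100 mM KPO4-type buffer; cmpd 15 min RT; 1x NADPH regen, 30-45 min RT dark; detection reagent 30 min RT; luminescence. Minus-enzyme wells as background; furafylline intraplate control.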

The target of experiment [18] is Nuclear receptor subfamily 1 group I member 2 (Homo sapiens) (UniProt O75469). Put plainly: Dual reporter qHTS for agonist of Pregnane X Receptor (hPXR) against the NCATS DSHEA and TCM libraries: Luminescence readout (AID 1920059). Note: 0% is about no effect. The method, boiled down:
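hPXR-LucHepG2 cells in phenol red-free DMEM with 5% charcoal-stripped FBS, 2000 cells/well, attached 5 h, then exposed 24 h at 37C to compounds; rifampicin as positive agonist control (2.8 nM–92 uM). Luciferase luminescence read.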

Experiment [19] shares this target. Nature of the experiment: Dual reporter qHTS for antagonist of Pregnane X Receptor (hPXR) against the NCATS DSHEA and TCM libraries: Luminescence Readout (AID 1920060).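 Note: HepG2 cells carrying hPXR luciferase reporter stimulated with rifampicin at 2 µM; 0% is about no effect.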 The essentials: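 Antagonist mode: rifampicin 2 uM final co-added with compounds to hPXR-LucHepG2 cells for 24 h at 37C. Viability by CellTiter-Fluor, Ex/Em 405/540 nm, 1 h; reporter by ONE-Glo luminescence.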

Experiment [20] in a line: S16 Schwann cell viability assay (CellTiter-Glo assay) (AID 624031).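 Note: native untransfected S16 rat Schwann cells; series mostly up to about 58 µM; plate controls were DMSO-treated cells for no effect and cell-free wells for full effect; nearly all actives have a fitted effect of over 70% in size.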 The essentials:
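Parental S16 cells, 24 h compound, 37 °C. ATP-luminescence viability; DMSO = 0% activity, empty wells as reference; curves classified by fit quality and efficacy.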
In general terms: ATP-based viability assays read luminescence as a measure of living cells.

The structures appear in SMILES notation. “And” between values parts separate entries of the source, which are not always exact repeats. Identical values can stand only once. Results filed as inconclusive are left out. The source made the active and inactive calls. Unless noted, calls come from the whole dose curve; as a rule, active = well fitted curve in the direction sought with a large enough effect; inconclusive = small, poorly fitted or top-dose-only effect, or another doubt; inactive = no such curve, though single readings can be large; an effect the other way counts as inactive or inconclusive.

Cytochrome P450 2C19 (Homo sapiens), sequence (P33261 whole entry, looked up): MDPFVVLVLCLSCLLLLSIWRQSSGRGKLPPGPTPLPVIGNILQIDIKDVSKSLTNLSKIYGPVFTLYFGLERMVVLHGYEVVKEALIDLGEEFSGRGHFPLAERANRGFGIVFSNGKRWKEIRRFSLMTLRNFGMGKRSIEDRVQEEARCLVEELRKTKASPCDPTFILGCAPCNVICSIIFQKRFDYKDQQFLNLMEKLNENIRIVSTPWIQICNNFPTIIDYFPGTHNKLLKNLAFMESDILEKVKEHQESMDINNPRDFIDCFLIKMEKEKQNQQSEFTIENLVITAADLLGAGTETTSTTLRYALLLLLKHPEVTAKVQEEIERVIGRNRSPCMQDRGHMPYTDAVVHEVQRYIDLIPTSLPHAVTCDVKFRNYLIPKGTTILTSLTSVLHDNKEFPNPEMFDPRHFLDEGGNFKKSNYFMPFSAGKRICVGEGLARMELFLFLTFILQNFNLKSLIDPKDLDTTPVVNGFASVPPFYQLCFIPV
Peroxisome proliferator-activated receptor delta (Homo sapiens), sequence (Q03181 whole entry, looked up): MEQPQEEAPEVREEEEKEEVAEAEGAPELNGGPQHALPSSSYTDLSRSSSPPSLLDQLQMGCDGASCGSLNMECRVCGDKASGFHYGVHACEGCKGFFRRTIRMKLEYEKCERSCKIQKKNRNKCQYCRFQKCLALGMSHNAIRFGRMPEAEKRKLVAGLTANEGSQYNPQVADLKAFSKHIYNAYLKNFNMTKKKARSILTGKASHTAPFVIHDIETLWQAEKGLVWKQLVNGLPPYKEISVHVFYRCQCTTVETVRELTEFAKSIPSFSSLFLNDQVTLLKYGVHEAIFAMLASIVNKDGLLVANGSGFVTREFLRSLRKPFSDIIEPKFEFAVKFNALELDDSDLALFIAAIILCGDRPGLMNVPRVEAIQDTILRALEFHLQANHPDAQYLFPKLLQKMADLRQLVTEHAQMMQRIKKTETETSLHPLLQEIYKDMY
DNA dC->dU-editing enzyme APOBEC-3G (Homo sapiens), sequence (Q9HC16 whole entry, looked up): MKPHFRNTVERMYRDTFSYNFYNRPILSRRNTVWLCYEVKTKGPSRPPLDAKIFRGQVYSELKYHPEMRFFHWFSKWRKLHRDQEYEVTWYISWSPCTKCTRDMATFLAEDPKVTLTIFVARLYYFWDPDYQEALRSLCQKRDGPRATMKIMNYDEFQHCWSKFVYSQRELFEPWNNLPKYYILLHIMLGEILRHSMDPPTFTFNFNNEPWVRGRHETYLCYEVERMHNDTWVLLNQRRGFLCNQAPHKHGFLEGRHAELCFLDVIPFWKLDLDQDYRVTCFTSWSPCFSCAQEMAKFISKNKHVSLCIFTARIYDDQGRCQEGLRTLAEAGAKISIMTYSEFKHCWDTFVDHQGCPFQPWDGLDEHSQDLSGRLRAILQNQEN
Cytochrome P450 3A4 (Homo sapiens), sequence (P08684 whole entry, looked up, canonical isoform): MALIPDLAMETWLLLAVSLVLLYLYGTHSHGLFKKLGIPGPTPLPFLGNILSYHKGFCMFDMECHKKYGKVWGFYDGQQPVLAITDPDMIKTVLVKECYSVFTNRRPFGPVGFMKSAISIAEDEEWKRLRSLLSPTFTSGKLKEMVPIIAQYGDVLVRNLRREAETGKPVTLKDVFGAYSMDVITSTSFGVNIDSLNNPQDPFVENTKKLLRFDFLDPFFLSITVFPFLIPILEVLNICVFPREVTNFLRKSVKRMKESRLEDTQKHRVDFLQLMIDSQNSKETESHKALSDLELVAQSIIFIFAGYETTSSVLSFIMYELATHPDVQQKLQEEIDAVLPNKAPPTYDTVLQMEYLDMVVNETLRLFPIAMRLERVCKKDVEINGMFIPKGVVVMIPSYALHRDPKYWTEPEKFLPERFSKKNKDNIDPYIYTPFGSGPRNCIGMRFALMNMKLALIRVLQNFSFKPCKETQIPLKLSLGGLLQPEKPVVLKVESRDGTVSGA
Glucocorticoid receptor (Homo sapiens), sequence (P04150 whole entry, looked up): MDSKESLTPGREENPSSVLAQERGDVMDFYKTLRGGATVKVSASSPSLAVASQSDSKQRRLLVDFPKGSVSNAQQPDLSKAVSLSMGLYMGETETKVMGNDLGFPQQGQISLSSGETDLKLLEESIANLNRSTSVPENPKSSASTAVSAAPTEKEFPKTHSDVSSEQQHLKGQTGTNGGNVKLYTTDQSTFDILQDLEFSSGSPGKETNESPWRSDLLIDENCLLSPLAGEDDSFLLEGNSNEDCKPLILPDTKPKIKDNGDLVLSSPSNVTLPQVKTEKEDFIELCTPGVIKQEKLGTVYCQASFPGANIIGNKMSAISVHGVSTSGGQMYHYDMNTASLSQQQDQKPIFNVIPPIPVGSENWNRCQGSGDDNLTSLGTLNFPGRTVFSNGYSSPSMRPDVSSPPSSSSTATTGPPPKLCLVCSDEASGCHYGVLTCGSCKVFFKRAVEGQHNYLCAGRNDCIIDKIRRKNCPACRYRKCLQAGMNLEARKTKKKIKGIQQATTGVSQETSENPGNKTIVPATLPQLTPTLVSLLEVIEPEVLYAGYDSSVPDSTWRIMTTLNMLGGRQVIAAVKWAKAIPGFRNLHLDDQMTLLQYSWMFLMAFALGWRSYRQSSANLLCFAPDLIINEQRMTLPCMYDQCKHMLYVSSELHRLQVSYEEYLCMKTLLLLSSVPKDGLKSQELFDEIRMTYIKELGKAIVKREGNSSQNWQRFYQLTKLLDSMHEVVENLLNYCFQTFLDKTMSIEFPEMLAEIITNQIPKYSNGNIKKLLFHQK
Cytochrome P450 1A2 (Homo sapiens), sequence (P05177 whole entry, looked up): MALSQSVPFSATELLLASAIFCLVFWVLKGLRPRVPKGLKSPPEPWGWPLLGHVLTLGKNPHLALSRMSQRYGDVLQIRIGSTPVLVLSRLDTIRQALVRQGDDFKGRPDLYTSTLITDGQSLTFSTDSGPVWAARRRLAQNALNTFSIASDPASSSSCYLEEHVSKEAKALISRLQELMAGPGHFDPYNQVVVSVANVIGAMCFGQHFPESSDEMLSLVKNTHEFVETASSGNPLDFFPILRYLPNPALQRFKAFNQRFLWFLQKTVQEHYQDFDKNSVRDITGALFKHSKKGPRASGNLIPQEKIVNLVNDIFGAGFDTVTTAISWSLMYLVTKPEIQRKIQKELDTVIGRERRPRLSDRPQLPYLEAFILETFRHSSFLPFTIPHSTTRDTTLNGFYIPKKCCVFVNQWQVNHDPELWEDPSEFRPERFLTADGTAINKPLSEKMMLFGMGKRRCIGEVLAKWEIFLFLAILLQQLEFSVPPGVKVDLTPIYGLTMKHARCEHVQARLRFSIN
Dual specificity protein kinase CLK4 (Homo sapiens), sequence (Q9HAZ1 whole entry, looked up): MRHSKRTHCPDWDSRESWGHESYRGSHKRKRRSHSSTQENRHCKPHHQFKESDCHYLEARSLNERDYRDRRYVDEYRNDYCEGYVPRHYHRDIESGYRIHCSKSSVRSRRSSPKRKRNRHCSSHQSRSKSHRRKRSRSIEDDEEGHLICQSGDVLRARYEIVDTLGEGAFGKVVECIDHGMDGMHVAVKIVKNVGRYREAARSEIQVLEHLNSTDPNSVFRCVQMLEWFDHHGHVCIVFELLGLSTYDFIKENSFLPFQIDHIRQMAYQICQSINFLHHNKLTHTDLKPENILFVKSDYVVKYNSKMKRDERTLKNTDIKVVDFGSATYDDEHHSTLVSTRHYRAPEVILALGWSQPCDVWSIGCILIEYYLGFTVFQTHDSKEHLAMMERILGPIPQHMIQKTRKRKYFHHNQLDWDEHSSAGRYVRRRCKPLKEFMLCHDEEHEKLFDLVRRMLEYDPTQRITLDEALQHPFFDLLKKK
Nuclear receptor subfamily 1 group I member 2 (Homo sapiens), sequence (O75469 whole entry, looked up): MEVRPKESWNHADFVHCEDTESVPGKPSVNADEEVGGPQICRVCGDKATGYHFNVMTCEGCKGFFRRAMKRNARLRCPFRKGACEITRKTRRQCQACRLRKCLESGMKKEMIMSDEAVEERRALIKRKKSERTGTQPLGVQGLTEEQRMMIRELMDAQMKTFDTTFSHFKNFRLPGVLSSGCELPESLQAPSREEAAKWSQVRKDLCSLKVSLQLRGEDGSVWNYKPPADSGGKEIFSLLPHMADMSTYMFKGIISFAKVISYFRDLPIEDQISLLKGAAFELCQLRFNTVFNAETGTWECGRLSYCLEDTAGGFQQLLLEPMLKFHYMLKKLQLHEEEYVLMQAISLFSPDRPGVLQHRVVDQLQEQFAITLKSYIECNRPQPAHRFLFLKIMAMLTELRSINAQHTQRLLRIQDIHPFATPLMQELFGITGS
Nuclear receptor ROR-gamma (Homo sapiens), sequence (P51449 whole entry, looked up): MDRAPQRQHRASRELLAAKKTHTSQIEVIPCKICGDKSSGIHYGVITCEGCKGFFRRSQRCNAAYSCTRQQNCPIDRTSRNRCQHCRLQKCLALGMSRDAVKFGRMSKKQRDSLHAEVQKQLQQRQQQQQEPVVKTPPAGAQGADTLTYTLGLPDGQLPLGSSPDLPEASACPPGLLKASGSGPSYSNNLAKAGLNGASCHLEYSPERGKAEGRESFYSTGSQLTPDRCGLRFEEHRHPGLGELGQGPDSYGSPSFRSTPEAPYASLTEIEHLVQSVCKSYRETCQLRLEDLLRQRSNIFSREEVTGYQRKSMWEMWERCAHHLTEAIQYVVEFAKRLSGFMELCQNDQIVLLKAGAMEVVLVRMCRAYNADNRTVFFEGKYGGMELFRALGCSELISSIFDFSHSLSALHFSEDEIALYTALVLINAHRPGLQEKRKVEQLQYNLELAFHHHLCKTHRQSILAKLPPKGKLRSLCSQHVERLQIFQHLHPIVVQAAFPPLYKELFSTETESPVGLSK
Guanine nucleotide-binding protein G(i) subunit alpha-1 (Homo sapiens), sequence (P63096 whole entry, looked up): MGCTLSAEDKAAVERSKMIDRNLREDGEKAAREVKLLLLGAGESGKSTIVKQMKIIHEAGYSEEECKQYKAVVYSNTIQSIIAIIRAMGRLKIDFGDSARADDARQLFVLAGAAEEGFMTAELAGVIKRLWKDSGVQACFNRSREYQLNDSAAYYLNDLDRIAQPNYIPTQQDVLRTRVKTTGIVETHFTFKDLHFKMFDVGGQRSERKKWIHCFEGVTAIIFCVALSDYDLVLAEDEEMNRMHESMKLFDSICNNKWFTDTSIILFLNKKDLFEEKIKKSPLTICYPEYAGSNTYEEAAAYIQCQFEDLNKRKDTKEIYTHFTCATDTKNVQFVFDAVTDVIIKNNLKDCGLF

`COCCNc1ncnc2ccc(-c3ccccc3C(F)(F)F)cc12`: the Potency in experiment [1] is 31.6 µM (active).
Turning to `C=CC(C)(O)CCC=C(C)C` (configuration not stated), the call in [2] and in [4] was inactive. Besides, the activation in experiment [3] was -2.85% (inactive) and -11.4% (inactive). Also, the Potency result in experiment [5] is “inactive”.
Take `COS(C)(=O)=O`: the outcome in experiment [6], in [4], in [8], in experiment [10] and in experiment [11] was inactive. For the same compound, the activation was -1.66% (inactive) in [3] and 0.279% (inactive) in [9]. Moreover, the max response in experiment [7] was -15.8%.
Take `CN1[C@@H]2CC[C@H]1CC(OC(=O)[C@@H](O)c1ccccc1)C2` (some centres not stated): in experiment [12], the Potency entry is “inactive”. Also, the result in [13] and in experiment [14] was inactive.
On to `COc1ccc2ccc(=O)oc2c1`, for which the compound was classed as inactive in [15], in experiment [18] and in experiment [19]. The Potency entry in experiment [16] was “inactive”. The Potency in [17] is 14.1 µM (active).
For `C=C(C)[C@H]1CC=C(C)C(=O)C1`, the result in experiment [6], in [2], in experiment [4], in [8], in experiment [15] and in experiment [18] was inactive. For the same compound, the outcome in [19] and in experiment [11] was inactive. The activation in experiment [3] is -5.14% (inactive) and -7.53% (inactive); in experiment [9], -0.312% (inactive) and 0.229% (inactive). The max response in experiment [7] was 35.6% and 28.4%. For the same compound, the Potency result in experiment [16] and in [17] was “inactive” in each case.
As to `O=C(/C=C/c1ccc(O)c(O)c1)OC(Cc1ccc(O)c(O)c1)C(=O)O` (configuration not stated), the result in experiment [2], in experiment [15] and in experiment [18] was inactive. Further, in experiment [16], the Potency is 3.55 µM (active).
Turning to `C[N+](C)(C)CC(O)CC(=O)O` (configuration not stated), the Potency entry in experiment [20] is “inactive”.
For the compound `COC(=O)C1=CO[C@@H](C)[C@H]2CN3CCc4c([nH]c5ccccc45)[C@@H]3C[C@H]12`, the Potency in experiment [17] is 3.55 µM (active). In addition, in experiment [19], the outcome was inactive.
In the case of `N#Cc1ccccc1-c1ccc2ncnc(NCc3cccs3)c2c1`, the Potency in experiment [1] was 3.16 µM (active).
Consider `C[C@@H]1CCC[C@H](C)N1NC(=O)c1ccc(Cl)c(S(N)(=O)=O)c1`, for which the Potency entry in experiment [20] was “inactive”.
As to `Cc1occc(=O)c1O`, the compound was classed as inactive in experiment [6], in [10] and in experiment [11]. For the same compound, in [5], the Potency result is “inactive”. For the same compound, the activation in [9] was -0.401% (inactive).
On to `C=C[C@](C)(O)CCC=C(C)C`, for which the Potency in experiment [16] and in [17] was 3.55 µM (active) throughout. For the same compound, the result in [19] was inactive.
`Cc1nc2cnc(Nc3ccccc3)nc2n(C[C@H]2CCCO2)c1=O`: the Potency in [1] was 22.4 µM (active).
Turning to `CN1CCCC[C@@H]1CCN1c2ccccc2Sc2ccc(S(C)=O)cc21` (some centres not stated), the Potency result in experiment [20] was “inactive”.
In the case of `CCCN(CCC)C(=O)[C@@H](CCC(=O)O)NC(=O)c1ccccc1`, the Potency entry in experiment [12] and in [20] was “inactive” each time. For the same compound, the outcome in experiment [13] and in experiment [14] was inactive.
